In PubChem BioAssay (Tox21):
Results filed as inconclusive are left out. Activity calls are given as the source filed them. Unless noted, calls follow the shape of the full dose curve.

Key:
[1] = Nuclear factor erythroid 2-related factor 2/antioxidant responsive element (Nrf2/ARE) small molecule agonists: qHTS cell viability counter screen in human keratinocytes (AID 1919968; active = well fitted curve in the direction sought with a large enough effect in the repeat runs; an effect the other way counts as inactive or inconclusive; also: nearly all actives have a fitted effect of over 55% in size)
How it was run: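 KeratinoSens HaCaT cells, 1,500/well, preincubated 5 h, then exposed to compounds in DMSO for 23 h at 37 C/5% CO2. Viability read as CellTiter-Fluor fluorescence after 1 h, in the same wells as the ARE-luciferase read.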

[2] = molecular target: KiSS-1 receptor (Homo sapiens) (UniProt Q969F8); experiment: Human kisspeptin (KISS1R) small molecule agonists, calcium flux assay in KISS1R-HEK293 cells (AID 1920064; active = well fitted curve in the direction sought with a large enough effect in the repeat runs; an effect the other way counts as inactive or inconclusive)
Sequence of KiSS-1 receptor (Homo sapiens) (Q969F8 whole entry, looked up): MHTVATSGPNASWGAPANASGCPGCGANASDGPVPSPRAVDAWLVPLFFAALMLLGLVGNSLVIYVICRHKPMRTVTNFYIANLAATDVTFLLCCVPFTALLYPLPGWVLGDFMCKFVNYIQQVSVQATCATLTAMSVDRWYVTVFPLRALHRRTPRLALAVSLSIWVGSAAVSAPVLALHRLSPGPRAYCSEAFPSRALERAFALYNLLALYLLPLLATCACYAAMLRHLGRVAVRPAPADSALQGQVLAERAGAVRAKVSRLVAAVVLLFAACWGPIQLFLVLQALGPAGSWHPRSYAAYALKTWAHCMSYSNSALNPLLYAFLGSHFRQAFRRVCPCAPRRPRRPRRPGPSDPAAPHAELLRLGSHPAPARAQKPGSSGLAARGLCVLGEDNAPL
How it was run: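 HEK293 cells stably expressing human KISS1R were loaded with calcium dye for 1 h at 37 C, then given compound; fluorescence (Ex/Em 480/540) was read kinetically for 3 min. Fifteen concentrations, triplicate.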

[3] = G protein-coupled receptor (GPCR) small molecule agonists, calcium flux assay: HEK293 wild type cell line counter screen (AID 1920065)
How it was run: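 Wild-type HEK293 cells plated 18 h, loaded with calcium dye 1 h at 37 C, then compounds added in agonist mode (ATP as positive control). Kinetic fluorescence Ex/Em 480/540 recorded 3 min at 1 sec intervals; 15 concentrations, triplicate.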

[4] = p53 small molecule agonists, cell-based qHTS assay with human liver microsomes (AID 1963577);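 also: p53 response element beta-lactamase reporter cells with liver microsomes plus NADPH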
How it was run: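 With metabolic activation: human liver microsomes (0.5 mg/mL final) plus NADPH (0.5 mg/mL final) added alongside compounds to p53RE-bla cells; 16 h 37 C exposure; beta-lactamase read by LiveBLAzer fluorescence.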

[5] = p53 small molecule agonists, cell-based qHTS assay with rat liver microsomes (AID 1963578)
How it was run: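 Metabolic activation by rat liver microsomes and NADPH, each 0.5 mg/mL final, added right after compounds to p53RE-bla reporter cells (4,000/well, plated 5 h earlier). 16 h at 37 C, then LiveBLAzer substrate for 2 h at room temperature in the dark; fluorescence read-out.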

[6] = p53 small molecule agonists, cell-based qHTS assay with human liver microsomes: qHTS cell viability counter screen (AID 1963579); also: nearly all actives have a fitted effect of over 45% in size
How it was run: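 Metabolic activation used human liver microsomes and NADPH, both 0.5 mg/mL final, over 16 hours at 37 C on p53RE-bla cells (4,000/well). Cytotoxicity measured by CellTiter-Glo luminescence, 30 min at room temperature.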

[7] = p53 small molecule agonists, cell-based qHTS assay with rat liver microsomes: qHTS cell viability counter screen (AID 1963580); also: nearly all actives have a fitted effect of over 45% in size
How it was run: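 p53RE-bla HCT-116 cells were exposed 16 h at 37 C to compounds with rat liver microsomes (0.5 mg/mL) and NADPH (0.5 mg/mL). Viability was measured in the same wells as ATP content by CellTiter-Glo luminescence.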

[8] = p53 small molecule agonists, cell-based qHTS assay: qHTS cell viability counter screen (AID 1963581); also: nearly all actives have a fitted effect of over 45% in size
How it was run: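 p53RE-bla HCT-116 cells, compounds added 5 h after plating and incubated 16 h at 37 C. Cytotoxicity measured in the same wells as intracellular ATP by CellTiter-Glo luminescence after 30 min at room temperature.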

[9] = p53 small molecule agonists, cell-based qHTS assay (AID 1963582; active = well fitted activation curve with a large enough effect in the signal ratio in the repeat runs, not every such curve was filed as active; the % refers to the signal ratio)
How it was run: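 p53RE-bla reporter cells, compounds added in DMSO after 5 h plating, incubated 16 h at 37 C. Beta-lactamase read via 2 h room-temperature LiveBLAzer B/G FRET substrate, fluorescence intensity.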

[10] = molecular target: 5-hydroxytryptamine receptor 2A (Homo sapiens) (UniProt P28223); experiment: 5-hydroxytryptamine receptor 2A (HTR2A) small molecule antagonists, cell-based qHTS assay (AID 1963586); also: nearly all actives have a fitted effect of over 45% in size
Sequence of 5-hydroxytryptamine receptor 2A (Homo sapiens) (P28223 whole entry, looked up): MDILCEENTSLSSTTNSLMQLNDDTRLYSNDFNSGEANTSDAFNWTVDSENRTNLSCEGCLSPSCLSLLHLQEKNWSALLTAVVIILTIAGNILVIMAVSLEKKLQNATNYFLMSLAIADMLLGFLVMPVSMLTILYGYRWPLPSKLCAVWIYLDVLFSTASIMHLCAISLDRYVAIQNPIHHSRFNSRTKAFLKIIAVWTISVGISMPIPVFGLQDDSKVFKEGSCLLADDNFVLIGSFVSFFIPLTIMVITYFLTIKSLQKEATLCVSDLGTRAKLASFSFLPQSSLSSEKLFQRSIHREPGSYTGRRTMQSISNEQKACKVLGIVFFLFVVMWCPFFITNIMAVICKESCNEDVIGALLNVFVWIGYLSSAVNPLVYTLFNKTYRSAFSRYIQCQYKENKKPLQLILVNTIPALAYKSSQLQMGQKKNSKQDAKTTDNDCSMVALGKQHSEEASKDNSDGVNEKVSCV
How it was run: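 Antagonist-mode intracellular calcium assay: DOI (4 nM) added after 5 min compound pre-incubation at room temperature to dye-loaded HTR2A-CHO cells. Fluorescence followed for 3 min, sampled every second.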

[11] = molecular target: 5-hydroxytryptamine receptor 2A (Homo sapiens) (UniProt P28223); experiment: 5-hydroxytryptamine receptor 2A (HTR2A) small molecule agonists, cell-based qHTS assay (AID 1963587); also: nearly all actives have a fitted effect of over 30% in size
How it was run: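 CHO cells stably expressing human HTR2A, plated 18 h, loaded with calcium dye 1 h at 37 C. Agonist mode: compounds added and intracellular calcium fluorescence recorded kinetically for 2 min at 1 sec intervals.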

[12] = molecular target: Muscarinic acetylcholine receptor M1 (Homo sapiens) (UniProt P11229); experiment: Cholinergic receptor muscarinic 1 (CHRM1) small molecule antagonists, cell-based qHTS assay (AID 1963588); also: nearly all actives have a fitted effect of over 40% in size
Sequence of Muscarinic acetylcholine receptor M1 (Homo sapiens) (P11229 whole entry, looked up): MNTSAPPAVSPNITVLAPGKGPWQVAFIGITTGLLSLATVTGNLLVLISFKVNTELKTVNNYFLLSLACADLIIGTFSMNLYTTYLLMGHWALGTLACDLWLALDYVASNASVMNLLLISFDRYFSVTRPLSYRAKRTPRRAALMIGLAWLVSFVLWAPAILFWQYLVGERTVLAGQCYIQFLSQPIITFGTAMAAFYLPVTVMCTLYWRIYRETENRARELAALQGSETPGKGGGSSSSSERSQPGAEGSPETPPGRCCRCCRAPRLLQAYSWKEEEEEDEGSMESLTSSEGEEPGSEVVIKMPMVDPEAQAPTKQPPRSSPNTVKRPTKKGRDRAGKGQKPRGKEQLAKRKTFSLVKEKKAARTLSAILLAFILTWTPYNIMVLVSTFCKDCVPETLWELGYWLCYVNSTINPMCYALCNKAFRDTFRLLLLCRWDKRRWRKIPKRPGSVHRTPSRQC
How it was run: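 CHRM1-CHO calcium-flux assay, antagonist mode. Cells were seeded 18 h, dye-loaded 1 h at 37 C and given compound for 5 min at RT, then acetylcholine was added at 50nM. FDSS fluorescence was read 3 min; 15 concentrations, three runs.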

[13] = molecular target: Muscarinic acetylcholine receptor M1 (Homo sapiens) (UniProt P11229); experiment: Cholinergic receptor muscarinic 1 (CHRM1) small molecule agonists, cell-based qHTS assay (AID 1963589); also: nearly all actives have a fitted effect of over 35% in size
How it was run: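 CHO cells stably expressing human CHRM1 were loaded with calcium dye for 1 h at 37 C, then compound was added in agonist mode. Intracellular calcium fluorescence was followed kinetically at 1 s intervals. Fifteen concentrations were tested in three independent runs.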

[14] = cAMP Responsive Elements (CRE) small molecule agonists, cell-based qHTS assay (AID 1963590)
How it was run: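 CRE-bla HEK 293T cells, 2,000/well in DMEM with 10% dialyzed FBS and 25 mM HEPES, pre-incubated 18 h at 37 C, then exposed to compound 3 h at 37 C. Beta-lactamase reporter read with LiveBLAzer B/G FRET substrate after 2 h at room temperature.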

[15] = cAMP Responsive Elements (CRE) small molecule antagonists, cell-based qHTS assay (AID 1963591; active = well fitted inhibition curve with a large enough effect in the signal ratio in the repeat runs, not every such curve was filed as active; the % refers to the signal ratio)
How it was run: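 CRE-bla HEK293T cells plated 18 h, then given compound plus NKH477 at 0.25 uM final for 3 h at 37C. Beta-lactamase reporter read with LiveBLAzer B/G FRET substrate after 2 h at room temperature.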

[16] = molecular target: Beta-2 adrenergic receptor (Homo sapiens) (UniProt P07550); experiment: Adrenergic beta2 receptor (ADRB2) small molecule antagonists, cell-based qHTS assay (AID 1963592); also: series mostly up to about 92 µM; nearly all actives have a fitted effect of over 50% in size
Sequence of Beta-2 adrenergic receptor (Homo sapiens) (P07550 whole entry, looked up): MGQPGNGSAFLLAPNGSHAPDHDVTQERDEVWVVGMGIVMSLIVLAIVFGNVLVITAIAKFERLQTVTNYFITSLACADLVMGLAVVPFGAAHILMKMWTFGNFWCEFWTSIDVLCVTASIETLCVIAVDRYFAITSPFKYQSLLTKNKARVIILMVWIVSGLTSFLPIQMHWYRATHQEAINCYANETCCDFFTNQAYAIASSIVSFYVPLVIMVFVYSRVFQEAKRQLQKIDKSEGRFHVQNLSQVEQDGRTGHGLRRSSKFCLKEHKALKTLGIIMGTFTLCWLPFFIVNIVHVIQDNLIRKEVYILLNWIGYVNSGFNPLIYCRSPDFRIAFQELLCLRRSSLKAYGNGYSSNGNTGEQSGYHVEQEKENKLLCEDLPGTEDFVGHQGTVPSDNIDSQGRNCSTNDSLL
How it was run: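 Cells (CHO, stable ADRB2 overexpression) incubated 18-20hr at 37C; compounds added from DMSO; agonist mix (1nM isoproterenol, 100uM IBMX, 25uM Ro-20-1724) added; 0.5hr RT; d2-cAMP and anti-cAMP-cryptate added; 1hr RT; 665/615 nm read.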

[17] = molecular target: D(2) dopamine receptor (Homo sapiens) (UniProt P14416); experiment: Dopamine D2 receptor (DRD2) small molecule agonists, cell-based qHTS assay (AID 1963594); also: nearly all actives have a fitted effect of over 35% in size
Sequence of D(2) dopamine receptor (Homo sapiens) (P14416 whole entry, looked up): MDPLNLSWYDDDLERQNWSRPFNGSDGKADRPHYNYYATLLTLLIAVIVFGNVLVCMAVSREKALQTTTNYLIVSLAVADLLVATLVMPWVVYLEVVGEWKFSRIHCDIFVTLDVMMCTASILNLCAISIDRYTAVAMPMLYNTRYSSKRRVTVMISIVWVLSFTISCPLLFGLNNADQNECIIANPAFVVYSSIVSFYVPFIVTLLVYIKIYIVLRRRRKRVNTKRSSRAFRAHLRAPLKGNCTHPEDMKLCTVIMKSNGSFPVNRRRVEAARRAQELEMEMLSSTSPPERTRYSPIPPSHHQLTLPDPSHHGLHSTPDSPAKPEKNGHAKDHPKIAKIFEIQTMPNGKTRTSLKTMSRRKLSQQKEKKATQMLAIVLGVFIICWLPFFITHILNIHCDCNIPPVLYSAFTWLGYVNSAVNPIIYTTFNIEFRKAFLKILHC
How it was run: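 HEK293 cells stably expressing human DRD2, pre-treated with PDE inhibitor Ro20-1724 (0.1 mM final) and compound 10 min at room temperature, then stimulated with NKH477 (200nM […]) for 30 min. cAMP read by HTRF (665/620 nm).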

[18] = molecular target: D(2) dopamine receptor (Homo sapiens) (UniProt P14416); experiment: Dopamine D2 receptor (DRD2) small molecule antagonists, cell-based qHTS assay (AID 1963595; active = well fitted inhibition curve with a large enough effect in the signal ratio in the repeat runs, with a control signal flat; the % refers to the signal ratio)
How it was run: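 Antagonism was scored as restored cAMP in HEK293-DRD2 cells. These cells were stimulated with 200 nM NKH477 and 12 nM quinpirole for 30 min at room temperature, in the presence of 0.1 mM Ro20-1724.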

[19] = Nuclear factor erythroid 2-related factor 2/antioxidant responsive element (Nrf2/ARE) small molecule agonists: luciferase reporter gene qHTS assay in human keratinocytes (AID 1919969); also: nearly all actives have a fitted effect of over 35% in size
[20] = molecular target: Beta-2 adrenergic receptor (Homo sapiens) (UniProt P07550); experiment: Adrenergic beta2 receptor (ADRB2) small molecule agonists, cell-based qHTS assay (AID 1963593);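 also: CHO cells stably overexpressing human ADRB2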
How it was run: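 CHO cells stably over-expressing ADRB2 were plated overnight at 37C, then dosed with compounds plus a stimulation mix containing 100uM IBMX and 25uM Ro-20-1724 for 0.5hr at room temperature. cAMP was measured by HTRF competition, 1hr.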

Measured: Potency

OCCC(O)CO (configuration not stated)
not listed: [19] | [20]
inactive: all other assays above

CC1COc2c(N3CCN(C)CC3)c(F)cc3c(=O)c(C(=O)O)cn1c23 (configuration not stated)
inactive: [1] | [2] | [3] | [4] | [5] | [6] | [7] | [8] | [9] | [15] | [18]

COc1c(N2CCNC(C)C2)c(F)cc2c(=O)c(C(=O)O)cn(C3CC3)c12 (configuration not stated)
not listed: [10] | [11] | [12] | [13] | [17] | [19] | [20]
inactive: all other assays above

C=CCn1c(=O)n([C@@H]2O[C@H](CO)[C@@H](O)[C@H]2O)c2nc(N)[nH]c(=O)c21
not listed: [2] | [6] | [13] | [20]
inactive: all other assays above

O=C1CCCCO1
not listed: [19] | [20]
inactive: all other assays above

O=C(NCCO[N+](=O)[O-])c1cccnc1
not listed: [11] | [19]
inactive: all other assays above

O=C(O)CCSCCC(=O)O
not listed: [12] | [16] | [19]
inactive: all other assays above

C/C=C(\C)C#N
not listed: [17] | [18] | [19] | [20]
inactive: all other assays above
